# The supplement of paper PMC6555819
# Test system: VDR:RXRa (NR concentration 270 nM, RXRa partner concentration 90 nM)
# Test: PBM binding z-score (relative to random genomic background probes); higher = stronger binding; sequences stand for … in GC…GCGATTGACAGCGTAGAATGAAGG
# Description: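 Protein-binding microarray (Agilent 4x180K custom design, double-stranded 60-nt probes: 5' GC cap, 34-nt variable region, 24-nt constant primer region; full probe sequence given). Purified or IVT nuclear receptor:RXRα heterodimers (3:1 NR:RXRα, mostly 270:90 nM) or homodimers were incubated for 1 h in PBS with 2% milk and no ligand, then detected with Alexa488 antibodies. Fluorescence from o1-orientation probes (~5 replicates averaged) was converted to z-scores against 500 random hg19 background probes. Variable regions are seed direct-repeat (DR0–DR5) sites, all their single-nucleotide variants and half-site ablations.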
row,Sequence,PBM binding z-score
1,GCTGCTAGGTCAACTGATGGTCAGTTAAAGCTCG,1.85
2,TAGCCTAGGTCAGATCGGGCCCGTATACGCTATA,0.22
3,CCTCGGACGACAACAGGAGGTCAGAGCTGCCAGA,1.52
4,GCGACTGGGGCCTCAGCAGGTTACCATAACTTAA,-0.529
5,ACTATTAGTTAAGACGAGGGCAACCGATAGGTTG,0.464
6,TCTTGTAGATCAAGCACGTTAAGAAAGCCTGAGT,0.187
7,CCTAGTAGGTCAAGGTCACACACGCTATAGGTAC,5.04
8,GCTAGTTGGTCAGCAAAAGGTCACACACCGGTCG,4.13
9,AATCCAGGGTCATCGTAGGCCAGAGTACGCACAG,5.32
10,GCTTGTAGATCAAGGTTAAGTAAGACTAAGCTAA,0.257
11,CGCCCAAGGTCAATGCTAGGTCAGTGAAAGCATT,4.59
12,GTACCAAGGTGAAGAGGTCGTTGATGAGTAGGCG,2.71
13,GATACAGGGTCCGCTAGAGGCCAGAGTATGGAAA,-0.544
14,TCTTGCAGGCCAGAGGGTCACTCAAGAGGTACGG,1.7
15,TTACCAACGTGAAAGGTCGTTGATGCACGCCTTG,1.74
16,TCATATAGGTAAACAGGTGGAAGTCCGTAAGTTA,0.7
17,TCTTGTAGATCAACAGGAGGTTAAGAACGATCGA,0.419
18,CAAACTAGGTCTAAGGTCAAAGTCGAGCCAACCA,4.26
19,CGTCCAAGGTCAAAGGTCAGTGACGAGATGACGG,6.67
20,GCTTACGCGTCAAAGGTTATAGCATGAATAGAAT,1.12

row,Sequence,PBM binding z-score
1,TCTTGTAGCTCAAGCAGGTTAAGAAAGCCTGAGT,-0.0447
2,ACTCGGAGGCCAAAGGTCAGAGCTACGCCAGTGA,3.11
3,CCGACTGGGGCAAGGATACCATAACGCACAGCCA,-0.596
4,ATCGAAAGGTCGAAGGCGAGTATACCCACCCGAA,2.22
5,TCATATAGGTGAAGGTGAAAGTCGAACGATATGA,0.278
6,TCTAGTTAGTCAAAGGTCACACACTCGAAATGCG,4.97
7,CATACAGGGTCAGCTAGGCCAGTGTAGGGACGGC,3.86
8,CCAAGTTGGTCAAGGTCACACACGCTATAGGTAC,4.79
9,CGAAGTAGGTCATTGACAGGACAGTGAATAGTAA,2.62
10,ATATGTAGGTAATCGGGTCATTCAGTTTGCGCAT,4.7
11,GCAGACAGGTGAAACGAAGGTAACTCAGGGTGGC,-0.301
12,CGTCCAAGGCCAGAGAGGTCAGTGAATGCCGAGT,4.04
13,CCGACTGGGGCAAAGGGTACCATACTCAGTACGA,0.4
14,ACTATTAGTTGAGACGAGGCCAACCGATAGGTTG,0.333
15,CCTGCTAGGTCATGGTCAGCTACTCTACAGTATG,1.46
16,TCTTGTAGATCTAAGGTTAAGAAAGCCGAAGCCT,0.651
17,GCTTGTAGATCAAGGTTGAGAAAGACTAAGCTAA,-0.388
18,ATCTAAAGGTCGTGAGGTGAGTATACAGAAAGGC,3.73
19,GCAGGCAGGTGAAACGCAGGTAACTCAGGGTGGC,0.85
20,ACTAACGGGTCAACGAGGTTATAGCACGCGTATA,7.41
